Values without a mark were called inactive.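 Rule for the calls: active = log2 fold change beyond 2 SD from the library mean after excluding viability outliers; inactive = within 2 SD.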

The target of the experiment is PARP1 L713F-nLuc biosensor (HCT116) (UniProt P09874). Nature of the experiment: PARP1 L713F-nLuc/akaLuc ratio relative to DMSO control (biosensor stabilization) (fold change); higher = more PARP1 biosensor stabilization (target engagement / stabilizer), active = hit call of the paper. Conditions: stock concentration (mM; final µM = stock mM x 1): 10; 24 h.
PARP1 L713F-nLuc biosensor (HCT116), sequence (P09874 whole entry L713F, looked up): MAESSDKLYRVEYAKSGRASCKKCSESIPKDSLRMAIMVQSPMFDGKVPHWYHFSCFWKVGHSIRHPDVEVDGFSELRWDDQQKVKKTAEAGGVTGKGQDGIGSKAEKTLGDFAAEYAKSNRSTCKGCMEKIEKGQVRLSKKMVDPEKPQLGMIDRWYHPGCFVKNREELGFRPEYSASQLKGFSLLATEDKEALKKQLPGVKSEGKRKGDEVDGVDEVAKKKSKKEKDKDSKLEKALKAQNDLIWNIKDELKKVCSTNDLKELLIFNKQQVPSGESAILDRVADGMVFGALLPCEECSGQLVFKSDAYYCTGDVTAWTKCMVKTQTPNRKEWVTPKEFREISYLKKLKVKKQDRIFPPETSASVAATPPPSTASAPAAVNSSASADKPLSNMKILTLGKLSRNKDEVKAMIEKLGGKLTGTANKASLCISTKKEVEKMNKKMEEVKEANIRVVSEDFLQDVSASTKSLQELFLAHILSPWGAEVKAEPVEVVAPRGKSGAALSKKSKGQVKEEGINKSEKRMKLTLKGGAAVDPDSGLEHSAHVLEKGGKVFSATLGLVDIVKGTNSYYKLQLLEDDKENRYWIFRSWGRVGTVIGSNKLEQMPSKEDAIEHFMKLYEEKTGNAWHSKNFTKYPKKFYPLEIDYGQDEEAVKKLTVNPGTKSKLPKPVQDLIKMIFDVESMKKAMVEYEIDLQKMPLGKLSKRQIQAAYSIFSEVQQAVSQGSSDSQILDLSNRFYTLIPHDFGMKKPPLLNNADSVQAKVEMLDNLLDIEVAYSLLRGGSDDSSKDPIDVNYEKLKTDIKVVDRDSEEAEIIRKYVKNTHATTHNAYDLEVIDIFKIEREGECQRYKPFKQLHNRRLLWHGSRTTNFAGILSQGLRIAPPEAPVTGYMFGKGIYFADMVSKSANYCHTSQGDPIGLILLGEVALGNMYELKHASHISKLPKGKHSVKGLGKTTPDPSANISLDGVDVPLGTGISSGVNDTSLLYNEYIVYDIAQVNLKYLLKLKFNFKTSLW
For the compound `O=c1[nH]c(N2CCC3(CC2)CN(CCO)c2cc(F)cc(F)c23)nc2c1CCCC2`, the “PARP1 L713F-nLuc/akaLuc ratio” value was 0.755. For `Cc1ccc(=O)n(-c2ccccc2)c1` [Pirfenidone] the value was 0.824; for `OC1CCC(Nc2ncc3nc(Nc4c(F)cc(F)cc4F)n([C@H]4CCOC4)c3n2)CC1` (stereo not given in full) [Tanzisertib(CC-930)], 1.11. On to `O=C(c1cc(Cc2n[nH]c(=O)c3ccccc23)ccc1F)N1CCn2nc(C(F)(F)F)nc2C1` [Fluzoparib], for which the “PARP1 L713F-nLuc/akaLuc ratio” value is 3.72 (active). For `O=C(O)c1ccc2c(c1)nc(NC(=O)c1ccccc1)n2CCCc1ccccc1` the value was 1.26.

For the compound `Cn1cc(Nc2nccc(N3C[C@H]4CC[C@@H](C3)N4C(=O)[C@@H]3CC3(F)F)n2)cn1` [Brepocitinib (P-Tosylate)], the “PARP1 L713F-nLuc/akaLuc ratio” value is 0.619. For `CNc1nc(-c2ccc3c(N)n[nH]c3c2)cc(N2C[C@@H](C(=O)NC3CCCCC3)CC[C@H]2C)n1` the value was 0.434.

`COc1ccccc1S(=O)(=O)Nc1ccc2c3c(cc(-n4cnc(C)c4)nc13)C(=O)N2C`: the “PARP1 L713F-nLuc/akaLuc ratio” value was 1.04.

With `COc1ccc(S(=O)(=O)Nc2cccnc2Nc2ccc(O)cc2)cc1`, the “PARP1 L713F-nLuc/akaLuc ratio” value is 1.28. Take `N#Cc1ccnc(N2C(=O)CC[C@H]2C(=O)N(c2cncc(F)c2)[C@H](C(=O)NC2CC(F)(F)C2)c2ccccc2Cl)c1` [Ivosidenib (AG-120)]: the “PARP1 L713F-nLuc/akaLuc ratio” value is 0.863. For `CCCC(CCC)C(=O)O` [Valproic acid] the value was 1.52. In the case of `NC(=O)[C@H]1CCCc2c1[nH]c1ccc(Cl)cc21` [(S)-Selisistat], the “PARP1 L713F-nLuc/akaLuc ratio” value was 0.706.

As for `O=C(c1cncc(Br)c1)N1CCC(N2CCCC2)CC1`, the “PARP1 L713F-nLuc/akaLuc ratio” value was 1.73. For `CCN(CCN(C)C)C(=O)CNCc1cc(C(N)=O)ccn1` [KDOAM-25 (citrate)] the value was 1.15; for `COc1ccc(C(=O)C2CCN(CC(=O)N(Cc3nc4c(c(=O)[nH]3)COCC4)CC3CC3)CC2)cc1`, 1.01; for `C=C(C)[C@@H](CC=C(C)C)C[C@@]12C[C@@H](CC=C(C)C)C(C)(C)[C@@](CC=C(C)C)(C(=O)C(C(=O)c3ccc(O)c(O)c3)=C1O)C2=O` [Garcinol], 0.631. Consider `COc1cc(Nc2ncc(F)c(Nc3ccc4c(n3)N(COP(=O)(O)O)C(=O)C(C)(C)O4)n2)cc(OC)c1OC` [Fostamatinib (R788)], for which the “PARP1 L713F-nLuc/akaLuc ratio” value was 0.614.

Turning to `CC(=O)Nc1ccccc1-c1cccc2c1[nH]c1ccccc12`, the “PARP1 L713F-nLuc/akaLuc ratio” value was 0.622. For `N#Cc1c(Oc2ccc(F)c(NC(=O)Cc3cccc(C(F)(F)F)c3)c2)ccc2nc(NC(=O)C3CC3)sc12` the value was 0.538. For `CN1CCN(c2ccc3nc(-c4c(N)c5c(F)cccc5[nH]c4=O)[nH]c3c2)CC1` [Dovitinib (TKI258) Lactate] the value was 0.754; for `COc1cc([C@@H]2c3cc4c(cc3[C@@H](O[C@@H]3O[C@@H]5CO[C@@H](C)O[C@H]5[C@H](O)[C@H]3O)[C@H]3COC(=O)[C@H]23)OCO4)cc(OC)c1O` [Etoposide], 0.601; for `O=c1[nH]c(=O)n([C@H]2C[C@H](O)[C@@H](CO)O2)cc1F` [Floxuridine], 0.549. For `COc1cc2c(Oc3ccc4[nH]c(C)cc4c3F)ncnc2cc1OCCCN1CCCC1` [Cediranib (AZD2171)] the value was 1.46; for `CS(=O)(=O)NCCC1CCN(c2ncnc3cc(C(N)=O)sc23)CC1`, 0.762. In the case of `CO[C@H]1C[C@@H]2CC[C@@H](C)[C@@](O)(O2)C(=O)C(=O)N2CCCC[C@H]2C(=O)O[C@H]([C@H](C)C[C@@H]2CC[C@@H](O)[C@H](OC)C2)CC(=O)[C@H](C)/C=C(\C)[C@@H](O)[C@@H](OC)C(=O)[C@H](C)C[C@H](C)/C=C/C=C/C=C/1C` [Rapamycin (Sirolimus)], the “PARP1 L713F-nLuc/akaLuc ratio” value is 0.6. Take `COC(=O)c1cccc(NC(=O)NC2CCN(c3ccnc(Nc4ccc(F)cc4)n3)C2)c1` (stereo not given): the “PARP1 L713F-nLuc/akaLuc ratio” value is 1.07. For `O=C(c1ccc(C(=O)N2CCC(N3CCCC3)CC2)c(Nc2ccccc2)c1)N1CCC(N2CCCC2)CC1` the value was 0.936; for `Cn1cc(CCn2cnc(-c3cnn(C)c3)c2-c2ccc(C#N)cc2)cn1`, 0.997; for `C[C@@H](NC(=O)c1ncnc(N)c1Cl)c1ncc(C(=O)Nc2cc(C(F)(F)F)c(Cl)cn2)s1`, 0.886. For `COc1ccc2c(=O)c(-c3ccccc3)coc2c1` [7-Methoxyisoflavone] the value was 0.63.
